The results in this text go back to ChEMBL document CHEMBL2218924, “A broad activity screen in support of a chemogenomic map for kinase signalling research and drug discovery” (Biochem J, 2013).

Assay [1] addresses T1, Serine/threonine-protein kinase BRSK1 (Homo sapiens) (UniProt Q8TDC3).
T1 sequence (whole entry): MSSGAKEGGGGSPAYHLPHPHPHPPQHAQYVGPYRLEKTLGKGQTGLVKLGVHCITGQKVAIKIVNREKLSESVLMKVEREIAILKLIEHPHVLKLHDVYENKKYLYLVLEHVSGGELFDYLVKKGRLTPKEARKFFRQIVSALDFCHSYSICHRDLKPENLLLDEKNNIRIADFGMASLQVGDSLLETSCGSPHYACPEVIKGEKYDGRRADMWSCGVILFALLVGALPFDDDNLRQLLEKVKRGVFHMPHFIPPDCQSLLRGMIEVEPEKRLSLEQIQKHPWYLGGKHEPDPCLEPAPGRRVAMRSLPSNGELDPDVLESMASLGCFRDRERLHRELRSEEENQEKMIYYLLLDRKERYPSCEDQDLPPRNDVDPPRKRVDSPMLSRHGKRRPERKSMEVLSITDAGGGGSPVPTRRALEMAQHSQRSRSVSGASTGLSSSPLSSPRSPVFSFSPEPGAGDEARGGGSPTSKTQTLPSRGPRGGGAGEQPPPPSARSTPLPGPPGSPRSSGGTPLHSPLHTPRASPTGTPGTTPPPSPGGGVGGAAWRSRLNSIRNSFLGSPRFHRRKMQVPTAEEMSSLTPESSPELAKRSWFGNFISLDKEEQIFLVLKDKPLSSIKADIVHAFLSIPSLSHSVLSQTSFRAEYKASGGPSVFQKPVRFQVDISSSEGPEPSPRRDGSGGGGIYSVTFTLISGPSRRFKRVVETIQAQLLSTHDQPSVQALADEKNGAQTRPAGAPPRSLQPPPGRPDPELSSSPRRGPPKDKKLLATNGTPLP
As to conditions: at 1 µM.

Assay [2] has as its target T1, Serine/threonine-protein kinase BRSK1 (Homo sapiens). Conditions: at 10 µM.
Assay [3] has as its target T2, Serine/threonine-protein kinase BRSK2 (Homo sapiens) (UniProt Q8IWQ3).
T2 sequence (whole entry): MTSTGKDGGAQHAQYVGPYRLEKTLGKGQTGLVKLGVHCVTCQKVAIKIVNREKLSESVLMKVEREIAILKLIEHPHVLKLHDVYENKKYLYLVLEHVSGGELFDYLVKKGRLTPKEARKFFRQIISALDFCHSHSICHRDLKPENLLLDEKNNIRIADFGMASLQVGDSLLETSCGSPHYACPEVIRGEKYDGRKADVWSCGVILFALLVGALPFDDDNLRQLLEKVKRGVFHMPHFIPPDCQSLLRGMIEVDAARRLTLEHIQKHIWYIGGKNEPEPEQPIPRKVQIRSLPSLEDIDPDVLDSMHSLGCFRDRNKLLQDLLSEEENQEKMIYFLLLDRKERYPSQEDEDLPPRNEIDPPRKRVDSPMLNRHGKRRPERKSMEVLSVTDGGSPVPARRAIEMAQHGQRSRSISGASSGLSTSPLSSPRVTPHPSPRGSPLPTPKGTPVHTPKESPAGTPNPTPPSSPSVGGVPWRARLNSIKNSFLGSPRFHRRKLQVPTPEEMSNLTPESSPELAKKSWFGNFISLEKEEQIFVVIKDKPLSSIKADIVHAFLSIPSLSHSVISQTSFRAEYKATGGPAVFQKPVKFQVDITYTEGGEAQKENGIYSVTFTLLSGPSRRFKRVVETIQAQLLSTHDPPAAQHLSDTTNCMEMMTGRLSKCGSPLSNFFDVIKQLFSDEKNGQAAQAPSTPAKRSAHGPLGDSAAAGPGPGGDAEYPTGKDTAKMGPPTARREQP
As to conditions: at 1 µM.

Assay [4] has as its target T2, Serine/threonine-protein kinase BRSK2 (Homo sapiens). As to conditions: at 10 µM.
Assay [5] concerns the target T3, Cyclin-dependent kinase 1/cyclin B1 (Homo sapiens) (UniProt P06493+P14635). As to conditions: at 1 µM.
For assay [6], the target named is T3, Cyclin-dependent kinase 1/cyclin B1 (Homo sapiens). As to conditions: at 10 µM.
Assay [7] deals with T4, Cyclin-dependent kinase 2/cyclin A (Homo sapiens) (UniProt P24941+P20248+P78396). As to conditions: at 1 µM.
Assay [8] has as its target T4, Cyclin-dependent kinase 2/cyclin A (Homo sapiens). Conditions: at 10 µM.
Assay [9] addresses T5, Cyclin-dependent kinase 2/cyclin E (Homo sapiens) (UniProt P24864+P24941+O96020). As to conditions: at 1 µM.
In assay [10] the target is T5, Cyclin-dependent kinase 2/cyclin E (Homo sapiens). As to conditions: at 10 µM.
The target of assay [11] is T6, CDK3/cyclin E (Homo sapiens) (UniProt P24864+O96020+Q00526). Conditions: at 1 µM.
T6 sequence (O96020 whole entry, looked up): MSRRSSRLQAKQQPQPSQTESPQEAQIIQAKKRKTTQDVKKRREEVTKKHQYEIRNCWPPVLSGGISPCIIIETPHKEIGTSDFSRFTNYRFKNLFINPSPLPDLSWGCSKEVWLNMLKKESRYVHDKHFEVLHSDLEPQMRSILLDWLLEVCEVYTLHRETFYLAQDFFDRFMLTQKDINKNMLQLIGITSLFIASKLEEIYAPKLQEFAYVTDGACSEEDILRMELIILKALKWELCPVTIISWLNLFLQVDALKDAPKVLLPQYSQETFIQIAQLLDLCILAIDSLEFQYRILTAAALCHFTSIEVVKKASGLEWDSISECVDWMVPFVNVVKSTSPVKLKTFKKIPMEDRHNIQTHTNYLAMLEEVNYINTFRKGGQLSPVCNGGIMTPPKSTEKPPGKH
T6 sequence (P24864 whole entry, looked up): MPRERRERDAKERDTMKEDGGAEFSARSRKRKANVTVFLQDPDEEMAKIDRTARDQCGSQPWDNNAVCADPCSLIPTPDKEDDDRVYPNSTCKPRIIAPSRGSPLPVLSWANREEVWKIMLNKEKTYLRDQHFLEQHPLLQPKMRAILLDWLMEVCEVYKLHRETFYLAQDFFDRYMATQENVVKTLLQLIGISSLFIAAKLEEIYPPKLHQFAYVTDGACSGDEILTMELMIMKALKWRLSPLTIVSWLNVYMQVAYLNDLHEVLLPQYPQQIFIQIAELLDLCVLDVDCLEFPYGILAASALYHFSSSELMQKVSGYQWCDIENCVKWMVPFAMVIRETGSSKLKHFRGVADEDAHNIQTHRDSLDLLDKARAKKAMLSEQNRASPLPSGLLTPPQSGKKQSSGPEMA
T6 sequence (Q00526 whole entry, looked up): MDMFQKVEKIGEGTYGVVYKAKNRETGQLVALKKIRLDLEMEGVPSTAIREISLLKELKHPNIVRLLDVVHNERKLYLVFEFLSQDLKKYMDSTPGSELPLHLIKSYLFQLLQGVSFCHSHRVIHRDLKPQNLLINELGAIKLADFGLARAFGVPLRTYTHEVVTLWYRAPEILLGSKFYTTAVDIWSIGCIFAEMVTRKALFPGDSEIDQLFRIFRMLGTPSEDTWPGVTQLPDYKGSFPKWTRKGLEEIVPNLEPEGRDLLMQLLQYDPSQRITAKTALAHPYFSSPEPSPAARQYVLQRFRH
Assay [12] deals with T6, CDK3/cyclin E (Homo sapiens). As to conditions: at 10 µM.
Assay [13] has as its target T7, Cyclin-dependent kinase 5/CDK5 activator 1 (Homo sapiens) (UniProt Q00535+Q15078). As to conditions: at 1 µM.
The target in assay [14] is T7, Cyclin-dependent kinase 5/CDK5 activator 1 (Homo sapiens). Conditions: at 10 µM.
For assay [15] the target is unchanged. Conditions: at 1 µM. The source holds these as a separate data set.
Assay [16] shares this target. Conditions: at 10 µM. This is another data set of the same source.
Assay [17] deals with T8, CDK6/cyclin D3 (Homo sapiens) (UniProt P30281+Q00534). Conditions: at 1 µM.
Assay [18] concerns the target T8, CDK6/cyclin D3 (Homo sapiens). Conditions: at 10 µM.
The target of assay [19] is T9, Cyclin-dependent kinase 7/ cyclin H (Homo sapiens) (UniProt P51946+P50613). Conditions: at 1 µM.
Assay [20] has as its target T9, Cyclin-dependent kinase 7/ cyclin H (Homo sapiens). As to conditions: at 10 µM.

T3 sequence (P06493 whole entry, looked up): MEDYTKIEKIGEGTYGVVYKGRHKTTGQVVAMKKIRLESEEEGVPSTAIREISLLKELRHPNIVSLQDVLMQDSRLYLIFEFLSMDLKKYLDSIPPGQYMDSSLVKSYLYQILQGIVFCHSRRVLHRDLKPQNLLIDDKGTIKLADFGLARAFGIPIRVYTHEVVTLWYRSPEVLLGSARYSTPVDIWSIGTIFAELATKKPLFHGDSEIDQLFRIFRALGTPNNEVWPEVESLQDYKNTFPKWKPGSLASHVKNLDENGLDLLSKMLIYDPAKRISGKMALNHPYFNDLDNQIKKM
T3 sequence (P14635 whole entry, looked up): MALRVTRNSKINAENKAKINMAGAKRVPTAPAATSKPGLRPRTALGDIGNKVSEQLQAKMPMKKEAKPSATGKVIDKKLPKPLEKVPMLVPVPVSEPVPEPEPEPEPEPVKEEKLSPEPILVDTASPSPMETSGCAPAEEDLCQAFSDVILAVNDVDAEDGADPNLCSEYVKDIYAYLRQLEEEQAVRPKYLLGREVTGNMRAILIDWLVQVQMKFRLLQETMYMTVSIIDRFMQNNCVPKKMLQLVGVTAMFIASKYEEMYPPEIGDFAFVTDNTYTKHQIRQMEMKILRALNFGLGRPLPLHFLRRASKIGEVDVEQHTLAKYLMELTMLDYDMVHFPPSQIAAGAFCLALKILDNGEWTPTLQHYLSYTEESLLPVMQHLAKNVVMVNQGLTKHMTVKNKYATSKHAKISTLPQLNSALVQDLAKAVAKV
T7 sequence (Q00535 whole entry): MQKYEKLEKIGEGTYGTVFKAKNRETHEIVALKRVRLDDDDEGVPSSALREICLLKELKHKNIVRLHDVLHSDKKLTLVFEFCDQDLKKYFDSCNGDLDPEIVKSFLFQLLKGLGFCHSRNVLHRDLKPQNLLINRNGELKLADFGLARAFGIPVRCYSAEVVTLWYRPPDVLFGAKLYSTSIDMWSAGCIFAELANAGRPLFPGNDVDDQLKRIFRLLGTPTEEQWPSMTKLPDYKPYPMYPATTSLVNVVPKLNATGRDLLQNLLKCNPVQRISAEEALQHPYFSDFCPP
T7 sequence (Q15078 99-307 partner limits assumed): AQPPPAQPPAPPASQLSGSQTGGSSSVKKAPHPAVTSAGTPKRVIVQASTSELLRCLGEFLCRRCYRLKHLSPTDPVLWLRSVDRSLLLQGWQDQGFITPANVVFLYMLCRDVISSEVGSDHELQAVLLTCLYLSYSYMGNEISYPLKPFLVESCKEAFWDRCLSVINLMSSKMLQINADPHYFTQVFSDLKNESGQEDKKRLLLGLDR

For `Nc1cccc(-c2cc3c(Oc4cccc(O)c4)ncnc3[nH]2)c1`, the residual activity in assay [1] is 45%; in [2], 8%; in assay [3], 75%; in assay [4] it was 20%; in assay [5], 81%; in assay [6] it was 33%. Besides, the residual activity in [7] turned out to be 74%; in [8] it was 27%; in assay [9], 91%; in [10], 41%; in assay [11], 82%; in assay [12], 34%. Further, the residual activity in [13] stood at 53%; in [14] it was 12%; in assay [15], 72%; in assay [16], 14%; in [17] it was 101%; in [18], 64%. For the same compound, the residual activity came out at 101% in [19] and 67% in assay [20].
As to `Nc1n[nH]c2nnc(-c3c(-c4ccccc4)nn4ccccc34)cc12`, the residual activity in [1] turned out to be 92%; in [2], 70%; in assay [3], 103%; in [4], 96%; in assay [5], 107%; in [6], 99%. Moreover, the residual activity was determined as 92% in assay [7]; 90% in assay [8]; 93% in assay [9]; 96% in assay [10]; 90% in assay [11]; 90% in assay [12]. Besides, the residual activity was 95% in [13]; 99% in assay [14]; 112% in assay [15]; 79% in [16]; 81% in assay [17]; 43% in [18]. Further, the residual activity was found to be 106% in assay [19] and 89% in assay [20].
Consider `O=C1NC(=O)/C(=C\c2ccc3nccnc3c2)S1`, for which the residual activity in assay [1] came to 59%; in [2], 65%; in assay [3], 78%; in assay [4], 77%; in assay [5], 79%; in assay [6] it was 31%. The residual activity is 132% in assay [7]; 47% in assay [8]; 94% in assay [9]; 98% in [10]; 96% in assay [11]; 68% in assay [12]. Besides, the residual activity in assay [13] turned out to be 96%; in assay [14] it was 64%; in assay [15] it was 97%; in [16] it was 74%; in assay [17], 91%; in assay [18], 86%. Moreover, the figures for the residual activity in assay [19] and in [20] were 89% and 80%, respectively.
In the case of `COc1ccc(OC)c2c(=S)c3ccccc3[nH]c12`, the residual activity was 78% in [1]; 76% in [2]; 99% in assay [3]; 89% in assay [4]; 100% in assay [5]; 94% in assay [6]. For the same compound, the residual activity in assay [7] stood at 85%; in assay [8], 80%; in assay [9] it was 85%; in [10], 74%; in assay [11], 92%; in assay [12] it was 73%. The residual activity in [13] came out at 97%; in assay [14] it was 58%; in assay [15], 105%; in assay [16] it was 67%; in [17] it was 90%; in assay [18], 85%. In addition, the residual activity in [19] was 123%; in assay [20], 87%.
`O=C1NC(=O)/C(=C/c2ccc3c(c2)OC(F)(F)O3)S1`: the residual activity in assay [1] stood at 86%; in [2], 71%; in assay [3] it was 76%; in assay [4], 62%; in [5], 101%; in assay [6] it was 104%. Further, the residual activity was found to be 140% in assay [7]; 96% in assay [8]; 102% in assay [9]; 113% in assay [10]; 104% in [11]; 89% in assay [12]. For the same compound, the residual activity in assay [13] amounted to 102%; in [14] it was 91%; in assay [15], 101%; in [16], 94%; in assay [17], 98%; in assay [18], 90%. Further, the figures for the residual activity in assay [19] and in [20] were 88% and 86%, respectively.
As to `CCN(CC)CCCCN1c2ccccc2Oc2ccc(Cl)cc21`, the residual activity in [1] stood at 88%; in assay [2] it was 105%; in assay [3] it was 131%; in assay [4] it was 126%; in [5] it was 119%; in assay [6], 96%. Moreover, the residual activity came to 132% in [7]; 102% in assay [8]; 116% in assay [9]; 106% in [10]; 117% in [11]; 94% in assay [12]. Besides, the residual activity in [13] amounted to 99%; in [14], 102%; in assay [15], 100%; in assay [16], 105%; in assay [17], 108%; in [18], 103%. In addition, the figures for the residual activity in assay [19] and in assay [20] were 89% and 105%, respectively.
On to `Cc1nc2cc3nc(-c4cccs4)cnc3cc2n1C`, for which the residual activity stood at 68% in assay [1]; 75% in [2]; 102% in assay [3]; 105% in [4]; 109% in assay [5]; 79% in assay [6]. Besides, the residual activity in [7] is 144%; in assay [8], 91%; in assay [9], 115%; in [10] it was 104%; in assay [11], 109%; in assay [12], 99%. In addition, the residual activity is 91% in [13]; 109% in assay [14]; 106% in [15]; 99% in assay [16]; 107% in assay [17]; 93% in assay [18]. Also, the residual activity in assay [19] was 82%; in assay [20], 102%.
